Source: PubChem BioAssay (Broad Institute)
Tg IFNy HTS = T. gondii growth inhibition under IFN-gamma. Toxoplasma gondii growth in IFN-gamma-treated host cells; active compounds read low. activity change, negative = inhibition, % (test concentration not listed). 69,000 tested, 3.8% active; in the data active = activity change below about -70%, passing the limit was not always enough;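 also: host cells are HeLa cells infected with Toxoplasma gondii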
The depositor's hits bear a star; i = inactive. Many of the other results were omitted from the sample, so hits are more common in it than they were.

SMILES | Tg IFNy HTS
COc1ccc(F)c([C@@H]2NC(=O)CC[C@H]2NCc2cn[nH]c2-c2ccccc2)c1 | -1
O=C(N1CCCC1)N1CCC2(CC(=O)N(c3ccccc3)C2)C1 (stereo not drawn) | 8
C[C@@H]1CN([C@@H](C)CO)S(=O)(=O)c2ccc(C#Cc3ccccc3F)cc2O[C@H]1CN(C)C(=O)Cc1cccnc1 | -90*
CCOC(=O)Nc1ccc2c(c1)NC(=O)CC2c1cc(C(C)C)no1 (stereo not drawn) | -8
CCCCN(CC)S(=O)(=O)c1ccc2[nH]c(=O)ccc2c1 | 73
CC(C)c1nccn1C(C)C(=O)N1CCN(C)C2(CCN(C)CC2)C1 (stereo not drawn) | 25
CCN1CCC(CNS(=O)(=O)c2cccc(NC(C)=O)c2)C1 (stereo not drawn) | -9
CCc1ccc(-c2cc3c(=O)n(Cc4nc(-c5cccc(OC)c5OC)oc4C)ccn3n2)cc1 | 96
COc1cccc(-n2c(=O)c(C(=O)NCC3CC3)c(O)c3cccnc32)c1 | -32
CC(C)CNC(=O)c1nc(-c2ccc(Cl)cc2)n2c1CCCCC2 | -100*
CCN1c2ccc(C)cc2C(=O)NC12CCN(C(=O)c1cccc(Cl)c1)CC2 | 12
CC(C)CCN1C[C@H]2[C@H](C(=O)Nc3ccccc3)CCS(=O)(=O)[C@H]2C1 | -94*
Cc1nn(C(=O)Nc2cccc(Cl)c2)c(C)c1Cc1csc2ccc(Cl)cc12 | -85*
O=C(NCc1cccnc1)c1ccccc1C(=O)Nc1sc2ccccc2c1Cl | -94*
CCOc1cc2ncc(C#N)c(Nc3ccc(F)c(Cl)c3)c2cc1NC(=O)/C=C/CN(C)C | -77*
CC(=O)Nc1ccc(-c2nccn2Cc2ccc3c(c2)OCO3)cc1 | 5
COc1ccc(NC(=O)Nc2ccc(-c3nc(-c4ccccc4)co3)cc2)cc1Cl | 34
O=C1CCCCCN1CCC(=O)N1CC[C@@H](c2ccc3c(c2)OCO3)[C@H](O)C1 | -8
COc1ccccc1-c1ccccc1CC1CN(S(=O)(=O)C(C)C)CCNC1=O (stereo not drawn) | 22
CCn1c(C2CCN(Cc3coc4ccc(C)cc4c3=O)CC2)nn(C)c1=O | 4
Cc1nnc(CCNC(=O)c2ccccc2C2CCNC2)s1 (stereo not drawn) | 5
CN(C)CCC=C1c2ccccc2C=Cc2ccccc21 | -26
Cc1ccc(-c2nc(C(=O)N3CCCCC3c3cccnc3)c3n2CCCCC3)cc1 (stereo not drawn) | 105
Cc1oc(-c2ccc(C(=O)NCCc3ccco3)cc2)nc1CN1CCN(c2ccccc2)CC1 | 17
CCc1ccc(Nc2nc(C(=O)NCCOC)nc3ccccc23)cc1 | -54
SMILES | Tg IFNy HTS
Nc1ncnc(SCc2c(Cl)cccc2Cl)n1 | -81*
CCOc1c(C(C)=O)c(=O)[nH]c2scc(C)c12 | -7
COC(=O)[C@@H]1C[C@H](NS(=O)(=O)CCc2ccncc2)CN1C | 9
Cc1nn(C(C)CC(=O)O)c(C)c1Cl (stereo not drawn) | 58
Cc1cc(C)n(C2CCN(Cc3cccn3S(=O)(=O)c3ccccc3)C2)n1 (stereo not drawn) | -6
COCCN1C(=O)CCc2cc(NS(=O)(=O)c3ccc(C(F)(F)F)cc3)ccc21 | 1
O=C(c1ccccc1)c1ccc2[nH]c(=S)[nH]c2c1 | -94*
Cc1nc2sc3c(c2c(=O)[nH]1)CCC3 | 11
CN(Cc1ncc[nH]1)c1ccc(C(=O)N2CCC(CCc3ccccc3)CC2)cn1 | -36
C[C@H]1CN([C@@H](C)CO)S(=O)(=O)c2ccc(C#CC(C)(C)O)cc2O[C@H]1CN(C)Cc1ccc(F)cc1 | -32
C[C@@H]1CN([C@@H](C)CO)C(=O)Cc2cc(N(C)C)ccc2O[C@H]1CN(C)Cc1ccc(-c2ccccc2)cc1 | 69
COc1ccc(OC)c(-n2c(/C=C/c3ccc4c(c3)OCO4)nc3ccccc3c2=O)c1 | 19
CC(=O)c1ccc(N2CCCC(CO)(Cc3ccccc3F)C2)nc1 (stereo not drawn) | 10
COCCNC(=O)C1CCCN(C2CCN(Cc3nccn3C)CC2)C1 (stereo not drawn) | -5
CCc1ccc(NC(=O)Cn2c(=O)cc(-c3nc(C4CC4)no3)c3ccccc32)cc1 | -20
C#Cc1cccc(Nc2ncnc3cc(OC)c(OCCCCCCC(=O)NO)cc23)c1 | -80*
COc1ccc(CN2CCc3nc(N4CCOCC4)nc(NC4CC4)c3C2)cc1 | 0
COc1ccccc1N(Cc1nc(-c2ccc(C)cc2)oc1C)S(=O)(=O)c1ccccc1C | -34
c1cc(-c2cnccn2)c2cccnc2c1 | -49
COCCN1C(=O)N(CC(C)C)C(=O)C12CCN(Cc1ccncc1)CC2 | 7
CC(C)N(C(=O)c1cc2cccnc2n(Cc2ccc(F)cc2)c1=O)C(C)C | -44
COc1ccc(Cl)cc1C(=O)NCCc1sc(-c2ccc(F)cc2)nc1C | -102*
CN1C2CCC1CC(OC(=O)c1c[nH]c3ccccc13)C2 (stereo not drawn) | 12
CCN1C(=O)CCc2cc(NC(=O)Cc3cccs3)ccc21 | 3
CN1CCC2(CCOCC2NC(=O)c2ccccc2)CC1 (stereo not drawn) | -1
SMILES | Tg IFNy HTS
CS(=O)(=O)c1ccc(C(=O)Nc2ccccc2Cl)cc1 | 23
C[C@H]1[C@H](C)CC[C@]2(C(=O)O)CC[C@]3(C)C(=CCC4[C@@]5(C)C[C@@H](O)[C@H](O)[C@@](C)(CO)C5[C@H](O)C[C@]43C)[C@H]12 (stereo partly drawn) | -28
CC1CCC(NC(=O)CN2C(=O)CCc3cc(S(=O)(=O)N4CCCCC4C)ccc32)CC1 (stereo not drawn) | -22
c1ccc(-c2nn3c(c2-c2ccnc4cc(OCCN5CCOCC5)ccc24)CCC3)nc1 | -78*
CN(C)C1CCN(C(=O)c2cnc(-c3noc4cc(-c5ccc(F)cc5)ccc34)s2)CC1 | -82*
COc1ccc(-c2nc(CCNC(=O)c3ccccc3Br)cs2)cc1 | i
CCOC(=O)COc1nc2ccc(Cl)cc2c(-c2ccccc2)c1C(C)=O | -23
CCC(=O)N1CCCC(c2cnc(Nc3nccs3)cn2)C1 (stereo not drawn) | -29
COc1ccc(OC)c(NC(=O)N2CCc3nc(-c4ccccc4)sc3C2)c1 | 13
COc1ccccc1-c1ccc2c(c1)[C@H]1[C@H](CCN1S(=O)(=O)c1ccc(C)cc1)[C@@H](CO)N2 | -63
CC1(C)NC(=O)N(CC(=O)Nc2ccc(N3CCCCC3)c(C(F)(F)F)c2)C1=O | -23
COc1ccccc1-c1ccc2c(c1)[C@H]1[C@H](CCN1C(=O)C1CCC1)[C@H](CO)N2 | -71*
COCCN1C[C@H]2[C@H](C(=O)Nc3ccccc3)CCS(=O)(=O)[C@H]2C1 | -11
O=C(Nc1cccc(OCCN2CCOCC2)c1)c1csc2c1CCCC2 | 14
O=C(c1cccnc1-c1cnc2ccccc2c1)N1C[C@H]2CC[C@@H]1C2 | 0
O=C(NCCc1c[nH]c2ccccc12)c1cc2occc2c(Nc2ccc(F)cc2)n1 | -85*
CN(C)CCOCc1nnn2c1CN(C(=O)c1ccsc1)CCC2 | 6
